From PubChem BioAssay
“And” between values parts separate entries of the source, which are not always exact repeats. Equal values may be shown once. The source made the active and inactive calls.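 How the source made its calls, unless noted: active means compounds whose cell count with miR-34 switched on is under 0.7 times the count with it off; inactive means the rest.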 Where a SMILES comes first, the peptide text is derived from it. [ ]: non-standard residue; d: D form. pGlu = O=C1CC[CH](C(=O)O)N1; Thz = O=C(O)[CH]1CSCN1

Assays:
[1] = viability loss with induced miR-34 in A549 – imaging, A549 dox-inducible miR-34, nuclei and caspase counts, primary screen (AID 1347080); conditions: A549 miR-34 inducible, Hoechst nuclei count, 48 h; further: test concentration not given here
[2] = MELAS cybrid and Rieske KO viability enhancers – cell-based, MELAS cybrids, Rieske KO mouse fibroblasts, CellTiter-Glo, primary screen (AID 1508586;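 active means mean z-score across replicates of 1.96 or higher in either the MELAS or the Rieske mutant cell line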;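 further: test concentration not given here; z relative to plate mean and SD of compound and empty wells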); conditions: low glucose
[3] = galactose survival enhancers in mitochondrial complex I cybrids – cell-based, galactose medium, ATP luminescence, primary screen (AID 1645843;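 active means z-score of at least 1.8 in each of two replicates, scored against plate mean and spread of sample wells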;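 further: positive z means more ATP and so rescue of galactose-driven cybrid death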); conditions: complex I mutant cybrid cells, 72 h, stronger effect = higher value
[4] = stronger effect = lower value, cell number ratio, induced over uninduced
[5] = measured here: relative caspase fold change +Dox/-Dox
[6] = measured here: total cells with miR-34 induction, stronger effect = lower value
[7] = measured here: total cells without miR-34 induction
[8] = MELAS cybrid survival, CellTiter-Glo 48 h, stronger effect = higher value
[9] = Rieske KO mouse fibroblast survival, CellTiter-Glo 72 h

Structure (SMILES) | fold change [1, 4] | fold change [1, 5] | cell count [1, 6] | cell count [1, 7] | z-score [2, 8] | z-score [2, 9] | z-score [3]
Cc1cc(NC(=O)Cn2ncc3cc(-c4ccc(F)c(F)c4)ccc32)n(C)n1 | 0.877 (inactive) | 0.515 | 4810 | 5490 | 0.668 (inactive) | -0.0382 | 0.765 (inactive)
CC1(C)OC2CO[C@@]3(COS(N)(=O)=O)OC(C)(C)OC3C2O1 (stereo partly specified) | 0.947 (inactive) and 0.976 (inactive) | 1.9 and 0.922 | 9570 and 9420 | 10100 and 9650 | 1.94 (inactive) | -0.659 | 1.01 (inactive)
Fc1ccc(CC2CCNCC2)cc1 | 0.856 (inactive) | 0.77 | 8200 | 9580 | -0.906 (inactive) | 0.0714 | 0.525 (inactive)
Cc1nsc(NC(=O)N2CCCCC2c2nc(C(C)C)no2)n1 (stereo unspecified) | 0.906 (inactive) | 1.98 | 9100 | 10000 | -0.274 (inactive) | -0.381 | -0.525 (inactive)
CC(C)SC1OC(CO)C(O)C(O)C1O (stereo unspecified) | 0.887 (inactive) | 0.478 | 8290 | 9350 | -0.322 (inactive) | -0.813 | 0.635 (inactive)
O=C(O)c1ccc(-c2ccccc2Cl)o1 | 0.867 (inactive) | 0.416 | 7840 | 9050 | -0.894 (inactive) | 0.4 | 0.53 (inactive)
CCC1C(=O)N(C)CCN1C(=O)Nc1nc(C)ns1 (stereo unspecified) | 1.02 (inactive) | 1.35 | 8670 | 8510 | -0.0427 (inactive) | -0.105 | -0.49 (inactive)
CN1CCN(Cc2ccc3nonc3c2)CC1CCO (stereo unspecified) | 0.893 (inactive) | 1.09 | 8970 | 10000 | -0.262 (inactive) | -0.13 | -0.35 (inactive)
CC(NC(CCc1ccccc1)C(=O)O)C(=O)N1CCCC1C(=O)O (stereo unspecified) | 0.974 (inactive) and 0.933 (inactive) | 2.22 and 0.554 | 9670 and 8080 | 9920 and 8660 | 0.277 (inactive) | 0.0621 | 0.69 (inactive)
O=C(O)CCC(=O)Nc1ccc(Br)cn1 | 0.858 (inactive) | 0.548 | 8810 | 10300 | 0.399 (inactive) | -0.113 | 0.275 (inactive)
CCn1cnc(NC(=O)N(C)Cc2cccc3ncccc23)n1 | 0.944 (inactive) | 1.82 | 9300 | 9840 | -0.163 (inactive) | -0.316 | -0.465 (inactive)
COc1ncccc1-c1cnn(CC(=O)Nc2cc(-c3ccccn3)nn2C)c1 | 0.961 (inactive) | 0.557 | 9520 | 9900 | -0.417 (inactive) | 0.201 | -0.56 (inactive)
COc1cccc2ncn(Cc3nc4ccccc4o3)c(=O)c12 | 0.951 (inactive) | 1.68 | 8290 | 8720 | -0.0437 (inactive) | -0.268 | -0.545 (inactive)
O=C(O)c1ccc(B(O)O)cc1 | 0.887 (inactive) | 0.4 | 8340 | 9400 | 0.638 (inactive) | 0.194 | 0.105 (inactive)
CN1CCN(Cc2cccc3cccnc23)CC1CCO (stereo unspecified) | 0.928 (inactive) | 1.86 | 8360 | 9010 | 0.709 (inactive) | -1.63 | -0.585 (inactive)
Cc1nn(C)cc1-c1ccnc(N2CCCN(c3ccccc3)CC2)n1 | 0.823 (inactive) | 0.527 | 5610 | 6820 | -1.06 | 3.98 | 2.46 (active)
NC1=NC(=O)C(=Cc2ccc(-c3ccc(C(=O)O)cc3)o2)S1 | 0.91 (inactive) | 0.479 | 8530 | 9370 | 0.721 (inactive) | -0.231 | 0.485 (inactive)
Cc1nn(C)c(C)c1-c1ccnc(NCCOCCO)n1 | 0.905 (inactive) | 1.28 | 8320 | 9200 | 0.0151 (inactive) | -0.129 | -0.555 (inactive)
CCc1ccc(CNC(=O)Nc2nc(C)n(C(C)C)n2)nc1 | 0.86 (inactive) | 1.49 | 7770 | 9030 | 0.0188 (inactive) | 0.8 | -0.525 (inactive)
Cc1ccc(CN2CCN(c3ncnc4sccc34)CC2=O)cc1 | 0.911 (inactive) | 1.87 | 4200 | 4610 | -0.0356 (inactive) | -0.417 | 3.8 (active)
O=C(O)c1cc(Br)ccc1NS(=O)(=O)c1ccc(Cl)cc1 | 0.854 (inactive) | 0.75 | 8540 | 10000 | -0.163 (inactive) | -0.343 | 0.495 (inactive)
COc1ccc2c(c1)CCN(C(=O)Nc1n[nH]c(-c3ccccc3F)n1)C2 | 0.904 (inactive) | 0.695 | 7710 | 8530 | -0.521 | 3.73 | 0.16 (inactive)

Structure (SMILES) | fold change [1, 4] | fold change [1, 5] | cell count [1, 6] | cell count [1, 7] | z-score [2, 8] | z-score [2, 9] | z-score [3]
c1nc(N2CCOCC2)c2[nH]cnc2n1 | 0.913 (inactive) | 0.416 | 8460 | 9270 | -0.198 (inactive) | -0.176 | 1.15 (inactive)
CC(C)C(N)C(=O)OCCOCn1cnc2c(=O)[nH]c(N)nc21 (stereo unspecified) | 0.946 (inactive) and 0.861 (inactive) | 1.94 and 0.803 | 9720 and 8030 | 10300 and 9320 | -0.311 (inactive) | 0.593 | 0.365 (inactive)
c1cc(-c2nc(Cc3ccsc3)no2)c2nccnc2c1 | 0.89 (inactive) | 0.787 | 8210 | 9220 | -0.0904 (inactive) | 1.15 | 0.105 (inactive)
O=C1CCC(C(=O)N2CSCC2C(=O)O)N1 (stereo unspecified) ([pGlu]-[Thz]-OH; configuration not given here) | 0.957 (inactive) and 1 (inactive) | 1.75 and 0.634 | 9270 and 8110 | 9680 and 8100 | -0.302 (inactive) | -0.109 | 0.45 (inactive)
O=C1CCCc2occ(C(=O)N3CCc4[nH]nc(Cc5ccccc5)c4C3)c21 | 0.979 (inactive) | 0.441 | 9440 | 9640 | -0.275 (inactive) | -0.284 | -0.515 (inactive)
O=C1CN(c2ncnc3sccc23)CCN1C1CCCC1 | 0.857 (inactive) | 1.28 | 8070 | 9410 | -1.24 (inactive) | -0.154 | 1.98 (inactive)
COc1cc(N2CCN(Cc3ccccc3F)C(=O)C2)ncn1 | 0.848 (inactive) | 1.97 | 6780 | 7990 | -0.24 (inactive) | -0.349 | -0.475 (inactive)
Cc1nn(C)c(C)c1-c1ccnc(NCCc2nc3ccc(Cl)cc3[nH]2)n1 | 0.924 (inactive) | 3.32 | 1430 | 1550 | -0.908 (inactive) | 0.453 | -0.38 (inactive)
Cc1nsc(NC(=O)N2CCC(C(O)CC(C)C)CC2)n1 (stereo unspecified) | 0.832 (inactive) | 2.21 | 6540 | 7860 | 0.507 (inactive) | -0.186 | -0.63 (inactive)
CC(C)C1=NOC(c2nc(-c3cccc4ccccc34)no2)C1 (stereo unspecified) | 0.862 (inactive) | 1.54 | 7930 | 9200 | 0.244 (inactive) | 0.252 | 2 (inactive)
Nc1[nH]c(=O)[nH]c(=O)c1N | 0.894 (inactive) | 0.315 | 8900 | 9960 | 0.368 (inactive) | 0.648 | 0.84 (inactive)
c1ccc(CN2CCC(Nc3ncnc4sccc34)CC2)nc1 | 0.895 (inactive) | 1.42 | 5240 | 5860 | -0.277 (inactive) | -0.421 | -0.58 (inactive)
CC(C)(C)Nc1nc(N)c(C(=O)c2ccccc2)s1 | 0.899 (inactive) | 0.5 | 6780 | 7540 | 3.13 (active) | 0.287 | 0.55 (inactive)
CCCn1cc(-c2ccnc(NC3CCN(Cc4cccnc4)CC3)n2)c(C)n1 | 0.82 (inactive) | 2 | 3430 | 4180 | -0.647 (inactive) | 0.672 | -0.55 (inactive)
COc1ccccc1-c1ccc(C(=O)O)o1 | 0.892 (inactive) | 0.465 | 8930 | 10000 | -1.1 (inactive) | 0.506 | 1.07 (inactive)
O=C(c1cccc2nccnc12)N1CCc2[nH]nc(COc3ccccc3)c2C1 | 0.845 (inactive) | 1.54 | 8640 | 10200 | -0.113 (inactive) | -0.39 | -0.45 (inactive)
CCn1ncc2[nH]c(-c3c(OC(C)C)ccc4ccccc34)nc21 | 0.906 (inactive) | 1.3 | 7700 | 8510 | -0.33 (inactive) | -0.482 | 0.5 (inactive)
Cc1nc(-c2ccnc(N)n2)cn1Cc1c(Cl)cccc1Cl | 0.853 (inactive) | 0.94 | 7950 | 9330 | -0.789 (inactive) | 0.727 | -0.225 (inactive)
COC(=O)CN1CCN(C(=O)Nc2n[nH]c(-c3ccco3)n2)CC1=O | 0.915 (inactive) | 1.4 | 9430 | 10300 | 0.382 (inactive) | 0.531 | 1.98 (inactive)
O=C(CC(=O)C(F)(F)F)c1cccs1 | 0.883 (inactive) | 0.164 | 8190 | 9270 | -1.06 (inactive) | 0.275 | -0.485 (inactive)
Cc1nn(C)cc1-c1ccnc(NCc2nc(-c3ccccc3)no2)n1 | 0.84 (inactive) | 1.25 | 7970 | 9490 | -0.588 (inactive) | 1.31 | 0.09 (inactive)
